Experimental data from PubChem BioAssay (NCATS).
Values without a mark were called inactive. Active and inactive are the calls of the source. Calls follow the shape of the dose curve; as a rule, active = well fitted cell-killing curve with a large enough effect; inconclusive = small, poorly fitted or top-dose-only effect; inactive = flat fitted curve, though single readings scatter.

Assay: MultiTox-Fluor Cytotoxicity Assay - LYMP1-003 - Live Cells (AID 962);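 also: cells exposed to compound for 16 hours at 37 °C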;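 as to activity change, negative = fewer live cells: 0% = DMSO only and full loss = 92 µM tetraoctylammonium bromide; cytotoxic hits lower the live-cell protease signal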
Conditions: LYMP1-003 lymphoblastoid cells, MultiTox-Fluor live-cell protease fluorescence; series mostly up to 92.2 µM; activity change, negative = fewer live cells: at the top concentration
How it was run: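 Live-cell protease activity (GF-AFC substrate, 405/510 nm, 60 min at room temperature) after 16 h, 37 C compound exposure of human lymphoblastoid LYMP1-003 cells; concentration-response fitted to the Hill equation for AC50.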
Potency is read from the fitted curve at half-maximal effect.

SMILES | activity change, negative = fewer live cells [%] | Potency
Nc1ccc2cc3ccccc3cc2c1 | -3.13 | 
CN(C)c1ccc(C2(c3ccc(N(C)C)cc3)OC(=O)c3cc(N(C)C)ccc32)cc1 | -0.492 | 
Cc1cc(Nc2ccc(O)cc2)ccc1N | -29.7 | 
CO[C@H]1/C=C/O[C@@]2(C)Oc3c(C)c(O)c4c(O)c(c5c(c4c3C2=O)NC2(CCN(CC(C)C)CC2)N=5)=NC(=O)/C(C)=C\C=C\[C@H](C)[C@H](O)[C@@H](C)[C@@H](O)[C@@H](C)[C@H](OC(C)=O)[C@@H]1C | -17.9 | 
Cc1cc(O)c(C(C)(C)C)cc1Sc1cc(C(C)(C)C)c(O)cc1C |  | 39.8 µM (active)
C=C(C)c1ccccc1 | -0.142 | 
O=C1OC2(c3cc(Br)c(O)c(Br)c3Oc3c2cc(Br)c(O)c3Br)c2c(Cl)c(Cl)c(Cl)c(Cl)c21 | -35.5 | 
ClC1=C(Cl)C(Cl)(Cl)C(Cl)=C1Cl | -1.99 | 
C=CC(=O)OCCOCCOC(=O)C=C |  | 31.6 µM (active)
C/C=C1\C(=O)C[C@H]2[C@@H]3CCC4=CC(=O)CC[C@]4(C)[C@H]3CC[C@]12C | -1.98 | 
CNc1ccc(O)cc1 |  | 31.6 µM (active)
CC(=O)Nc1ccc(C(=O)CCl)cc1 |  | 31.6 µM (active)
CCC(C)Nc1ccc(NC(C)CC)cc1 (stereo not drawn) |  | 12.6 µM (active)
O=C=Nc1ccc(Cc2ccc(N=C=O)cc2)cc1 | -5.42 | 
c1ccc2c(c1)ccc1cc3c(ccc4ccccc43)cc12 | -3.61 | 
c1ccc2c(c1)-c1cccc3c1c-2cc1ccccc13 | -3.02 | 
O=[N+]([O-])c1cc([N+](=O)[O-])c2ccc(S(=O)(=O)O)cc2c1O | -32.8 | 
O=Cc1ccc(Cl)c(Cl)c1 | -5.11 | 
